# Laboratory results from PubChem BioAssay (Tox21).
# Results filed as inconclusive are left out. A call without a number means that no potency is given here. Unmarked numbers belong to inactive results. Calls of active or inactive are those of the source. The call rests on the fitted dose curve; in most records, active means well fitted cell-killing curve with a large enough effect in the repeat runs; inconclusive means weak or mixed curves, or effect the other way; inactive means no such curve, though single readings can be large or run the other way.
# Test: Caspase-3/7 induction in CHO-K1 cells by small molecules, qHTS cell viability counter screen (AID 1346979); further: nearly all actives have a fitted effect of over 35% in size
# Settings: CellTiter-Fluor fluorescence, 17 h; series mostly up to 92.4 µM
# From the text: National Center for Advancing Translational Sciences [NCATS]
# NIH Chemical Genomics Center [NCGC]
# U.S. Environmental Protection Agency [EPA]
# National Institutes of Environmental Health Sciences [NIEHS]
# National Toxicology Program [NTP]
# U.S. Food and Drug Administration [FDA]
# Apoptosis is a process of programmed cell death and plays a central role in the development of multicellular organisms. It is a highly regulated process and induces cell death by activating caspases, which are the members of cysteine aspartic acid-specific protease (caspase) family. Caspases involved in apoptosis are classified by their mechanism of action as initiator caspases (caspase-2, -8, -9 and -10) and executioner caspases (caspase-3, -6, and -7). Inhibition of apoptosis results in number of cancers, autoimmune diseases, inflammatory diseases and viral infection. To identify small molecule compounds that induce apoptosis, a homogeneous, luminescent Caspase-Glo 3/7 assay was used. Wild type CHO-K1 cells were used to screen Tox21 libraries for identifying caspase-3/7 activity inducers. Also cytotoxicity of the compounds was tested in parallel by measuring the cell viability using CellTiter-Fluor assay system in the same wells.
# Tox21 Assay Protocol Summary:
# CHO-K1 cells were dispensed at 1,500 per well in 5uL of culture medium into white solid bottom 1536-well plates (Corning Life Sciences, Corning, NY) using a Multidrop Combi (Thermo Scientific, Waltham, MA) dispenser. The assay plates were incubated at 37 C and 5% CO2 for 5hr, and then 23nL of compounds dissolved in DMSO and positive control were transferred using a Pintool station (Wako, San Diego, CA). The assay plates were incubated at 37C and 5% CO2 for 17hr. For cytotoxicity read, after 16hr incubation at 37C, 1uL CellTiter-Fluor reagent (Promega Corporation, Madison, WI) was added to each well of the assay plates using Flying Reagent Dispenser (FRD, Aurora Discovery, San Diego, CA). After 1hr incubation at 37C and 5% CO2, the fluorescence signal was quantified using a ViewLux plate reader (PerkinElmer, Shelton, CT).
SMILES,Potency,"activity change, negative = cytotoxicity"
COc1cc(S(N)(=O)=O)cc(C(=O)O)c1OC,inactive,
CC(C)(C)c1ccc(C(=O)CCCCl)cc1,inactive,
O=P(O)(O)C(O)(Cc1cccnc1)P(=O)(O)O,inactive,
CCOC(=O)CC(C(C)=O)C(C)=O,inactive,
CCN(CC)CC(=O)Oc1ccc(NC(C)=O)cc1,inactive,
CC(C)C(=O)Nc1cccc(C2CN3CCSC3=N2)c1 (stereo not given),inactive,
COC(=O)c1ccc(NC(C)=O)cc1OC,inactive,
CC(C)(Sc1cc(C(C)(C)C)c(O)c(C(C)(C)C)c1)Sc1cc(C(C)(C)C)c(O)c(C(C)(C)C)c1,inactive,
COC(=O)c1cc(Cl)c(NC(C)=O)cc1OC,inactive,
CCCC(C)C(O)CC (stereo not given),inactive,
Cc1nnc(C(=O)NC(C)(C)c2nc(C(=O)NCc3ccc(F)cc3)c(O)c(=O)n2C)o1,inactive,
CC(CN1CC(=O)NC(=O)C1)N1CC(=O)NC(=O)C1 (stereo not given),inactive,
CC12CCCC=C1C(=O)OC2=O (stereo not given),inactive,
C[n+]1ccccc1/C=N/O,inactive,
O=C1Nc2ccccc2C1=O,inactive,
CCCCCCC(=O)c1ccccc1,inactive,
CCOc1ccccc1OCCN[C@H](C)Cc1ccc(OC)c(S(N)(=O)=O)c1,inactive,
CCCCN(CCCC)CCCCCCN(CCCC)CCCC,inactive,
CC(O)C(CO)C(C)O (stereo not given),inactive,
O=C(c1ccccc1)c1cccc(O)c1,inactive,

SMILES,Potency,"activity change, negative = cytotoxicity"
N#Cc1cc(NC(=O)C(=O)O)c(Cl)c(NC(=O)C(=O)O)c1,inactive,
CN(C)CCc1c[nH]c2ccc(C[C@H]3COC(=O)N3)cc12,inactive,
CCCCOCCCC,inactive,
CC(=O)/C=C/C=C1/C2CCC(C2)C1(C)C (stereo not given),inactive,
Cc1cc(C)c(N)c(Cl)c1,inactive,
CCCC(=O)OC,inactive,
C[C@@H]1NC(=O)[C@@H](N)CNC(=O)[C@H](C2CCNC(N)=N2)NC(=O)/C(=C/NC(N)=O)NC(=O)[C@H](CNC(=O)C[C@@H](N)CCCN)NC1=O (stereo not given in full),,9.26% [at 0.349 µM]
Cc1ccc(Br)cc1,inactive,
COc1cnc(NS(=O)(=O)c2ccc(N)cc2)nc1,inactive,
CN(C)c1cc(NC(=O)CNC(C)(C)C)c(O)c2c1C[C@H]1C[C@H]3[C@H](N(C)C)C(=O)C(C(N)=O)=C(O)[C@@]3(O)C(=O)C1=C2O,inactive,
O=C(O)Cc1ccccc1Oc1ccc(Cl)cc1Cl,inactive,
CCN1CCN(C(=O)N[C@@H](C(=O)N[C@@H]2C(=O)N3[C@@H]2SC(C)(C)[C@H]3C(=O)O)c2ccccc2)C(=O)C1=O,inactive,
CCCCCC(CC)OC(=O)CCCOc1ccc(Cl)cc1Cl (stereo not given),inactive,
CCCCCCCOC(C)=O,inactive,
CN1CCN(C(=O)C2CCCCC2)CC1,inactive,
CCCCCCCCCCCC(C)=O,inactive,
O=C(O)P(=O)(O)O,inactive,
CSC(=O)c1cccc2nnsc12,inactive,
CCCCCCCCCCCCCCCC(=O)OC,,3.95% [at 19 µM]
C[C@@H]1CCC[C@H](C)N1CCCC(O)(c1ccccc1)c1ccccn1 (stereo not given in full),inactive,
